Test systems include HCT-15 colon; HT29 colon; SNB-75 CNS; SNB-19 CNS; U251 CNS; PC-3 prostate; UACC-62 melanoma; LOX IMVI melanoma; SK-MEL-28 melanoma; SK-MEL-2 melanoma; EKVX NSCLC; SN12C renal; UO-31 renal; TK-10 renal; ACHN renal; CAKI-1 renal; A498 renal; CCRF-CEM leukemia; MOLT-4 leukemia; SK-MEL-5 melanoma.
Assay in all cases: NCI-60 one-dose screen, 48 h (100 = growth as untreated, 0 = no growth, -100 = all killed)
Conditions in all cases: 10 µM unless noted

The panel holds about 83,000 compounds, 20% with a hit somewhere; the sample as a whole holds those more often.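 Results are percent growth after 48 hours of single-concentration exposure. 100 means growth as in untreated cells, lower positive values show inhibition; negative values down to -100 show cell death.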 Unmarked numbers belong to inactive results. Activity calls are given as the source filed them. How the source made its calls: active means growth percent below 10; inactive means the rest.

`COc1ccc(/C(C)=C(\c2ccc(Cl)cc2)c2ccc(OCCN3CCCC3)cc2)cc1F`: the growth is 1.16% (active) with HCT-15 colon; -10.5% (active) in the test on HT29 colon; 47.6% in the test on SNB-75 CNS; 42.8% in the test with SNB-19 CNS; 19.1% in the test with U251 CNS; 30% in the test on PC-3 prostate. The growth with UACC-62 melanoma was -30.2% (active); in the test on LOX IMVI melanoma it was -88.3% (active); with SK-MEL-28 melanoma it was -42.1% (active); in the test on SK-MEL-2 melanoma it was 59.9%; in the test on EKVX NSCLC, 47%; with SN12C renal it was 51.6%. For the same compound, the growth in the test on UO-31 renal is 28.9%; with TK-10 renal, 62%; in the test with ACHN renal, 50.9%; in the test with CAKI-1 renal, 22%; with A498 renal, 68%; in the test with CCRF-CEM leukemia, 31.2%. For the same compound, in the test with MOLT-4 leukemia, the growth is -5.27% (active).

In the case of `COc1cc2c(c(OC)c1OC)C(=O)/C(=C/c1cc(C)c(O)c(C)c1)S2`, the growth is 25.4% in the test on HCT-15 colon; 82.4% in the test on HT29 colon; 4.46% (active) with SNB-75 CNS; 39.2% with SNB-19 CNS; 33% with U251 CNS; 30.9% in the test on PC-3 prostate. Moreover, the growth is 4.33% (active) with SK-MEL-5 melanoma; 26.4% in the test on LOX IMVI melanoma; 59.3% with SK-MEL-28 melanoma; 43.6% in the test on SK-MEL-2 melanoma; 43.9% with EKVX NSCLC; 45.6% in the test with SN12C renal. Besides, the growth is 33% in the test on UO-31 renal; 59.2% in the test with TK-10 renal; 45.8% in the test on ACHN renal; 26.3% in the test with CAKI-1 renal; 25% with CCRF-CEM leukemia; 33.9% in the test with MOLT-4 leukemia.

`COC1(CC[C@@H](C)COC2OC(CO)C(O)C(O)C2O)O[C@H]2C[C@H]3[C@@H]4CC=C5C[C@@H](OC6OC(CO)C(OC7OC(C)C(O)C(O)C7O)C(O)C6OC6OC(C)C(O)C(O)C6O)CC[C@]5(C)[C@H]4CC[C@]3(C)[C@H]2[C@@H]1C` (stereo partly specified): the growth in the test on HCT-15 colon was -88.7% (active); with HT29 colon, -76.6% (active); in the test on SNB-75 CNS, -70.5% (active); in the test on SNB-19 CNS it was -64.1% (active); in the test on U251 CNS it was -98.1% (active); with SK-MEL-5 melanoma, -65.1% (active). In addition, the growth in the test with UACC-62 melanoma was -92.1% (active); with LOX IMVI melanoma, -95.9% (active); with SK-MEL-28 melanoma, -95.7% (active); with SK-MEL-2 melanoma, -71% (active); in the test on EKVX NSCLC, 4.85% (active); with SN12C renal, -64.7% (active). The growth was -65.4% (active) in the test on UO-31 renal; -60.4% (active) in the test on TK-10 renal; -87.4% (active) in the test on ACHN renal; -76.5% (active) in the test with CAKI-1 renal; -95.2% (active) with CCRF-CEM leukemia; -99.1% (active) in the test on MOLT-4 leukemia.

For `Cn1cc(-c2ccc3nc(-c4ccc(CC(=O)Nc5cc(C(C)(C)C)no5)cc4)cnc3c2)cn1`, the growth in the test with HCT-15 colon was 11.5% [30 µM]; in the test with HT29 colon it was 58.4% [30 µM]; in the test with SNB-75 CNS it was 26.5% [30 µM]; in the test with SNB-19 CNS, 53.6% [30 µM]; with U251 CNS it was 37.3% [30 µM]; with PC-3 prostate it was 40.2% [30 µM]. Further, the growth is 9.8% [30 µM] (active) with UACC-62 melanoma; 20.1% [30 µM] in the test on LOX IMVI melanoma; 37.5% [30 µM] in the test on SK-MEL-28 melanoma; 22.2% [30 µM] with SK-MEL-2 melanoma; 26.1% [30 µM] in the test with EKVX NSCLC; 3.38% [30 µM] (active) in the test on SN12C renal. Besides, the growth in the test on UO-31 renal is 7.7% [30 µM] (active); with TK-10 renal, 63.5% [30 µM]; with ACHN renal, 5.16% [30 µM] (active); in the test with CAKI-1 renal it was 6.29% [30 µM] (active); in the test on A498 renal, -4.96% [30 µM] (active); with CCRF-CEM leukemia, 45.9% [30 µM]. Besides, the growth in the test on MOLT-4 leukemia was 22.1% [30 µM].

For the compound `COc1ccc(OC)c(/C=C2\COc3ccc(O)c(O)c3C2=O)c1`, the growth with HCT-15 colon was 1.18% (active); with HT29 colon, 33.7%; in the test on SNB-75 CNS it was 11.7%; in the test on SNB-19 CNS, 33.9%; in the test on U251 CNS, 19%; in the test with PC-3 prostate, 26.6%. Besides, the growth in the test on UACC-62 melanoma was 28.9%; in the test on LOX IMVI melanoma, -63.1% (active); in the test on SK-MEL-28 melanoma, 48.7%; with SK-MEL-2 melanoma it was 76.6%; in the test on EKVX NSCLC, 57.9%; in the test with SN12C renal it was -4.71% (active). Also, the growth was -25.8% (active) with UO-31 renal; 41.5% with TK-10 renal; 19.6% in the test on ACHN renal; 31.2% with CAKI-1 renal; 107% with A498 renal; -0.701% (active) with CCRF-CEM leukemia. Also, the growth in the test with MOLT-4 leukemia is 4.32% (active).

Turning to `CN(C)c1ccc(-c2cc(-c3ccc(Nc4nc(Nc5ccccc5)nc(Nc5ccc(Cl)cc5)n4)cc3)nc(N)n2)cc1`, the growth in the test on HCT-15 colon is 34.4%; in the test on HT29 colon, 34.2%; with SNB-75 CNS, 48.2%; in the test with SNB-19 CNS, 66.8%; in the test on U251 CNS it was 29.6%; with SK-MEL-5 melanoma, 31.3%. The growth in the test on UACC-62 melanoma is 49.9%; with LOX IMVI melanoma, 38.1%; in the test on SK-MEL-28 melanoma it was 75.4%; in the test with SK-MEL-2 melanoma it was 47.2%; in the test on EKVX NSCLC, 33.3%; in the test with SN12C renal, 50%. Further, the growth in the test with UO-31 renal is 39%; in the test with TK-10 renal it was 74.6%; with ACHN renal, 46.3%; in the test with CAKI-1 renal, 39.5%; in the test with MOLT-4 leukemia, -4.17% (active).

For `O=[N+]([O-])c1cccc(/C=C/c2ccccn2)c1`, the growth in the test on HCT-15 colon is 42.7%; in the test with HT29 colon, 98%; in the test with SNB-75 CNS, 58.3%; in the test on SNB-19 CNS, 74.5%; with U251 CNS it was 38.4%; with SK-MEL-5 melanoma, 79%. In addition, the growth in the test on UACC-62 melanoma is 86.1%; with LOX IMVI melanoma, 102%; in the test with SK-MEL-28 melanoma, 128%; with SK-MEL-2 melanoma, 117%; in the test on EKVX NSCLC it was 74.3%; in the test with SN12C renal it was 84.3%. Further, the growth with UO-31 renal is 69.4%; in the test with TK-10 renal, 104%; in the test on ACHN renal, 72.1%; with CAKI-1 renal, 52.3%; with CCRF-CEM leukemia it was 65.5%; in the test with MOLT-4 leukemia it was 75.2%.

Take `CC1=CC(=O)C(C(C)C)=CC1=Nc1cc(Br)c(O)c(Br)c1`: the growth with HCT-15 colon is 21%; in the test on HT29 colon it was 66.2%; in the test on SNB-75 CNS it was 27.1%; with SNB-19 CNS it was 42.1%; in the test with U251 CNS, 5.45% (active); in the test on SK-MEL-5 melanoma it was 13.9%. Further, the growth in the test on UACC-62 melanoma is 22.7%; in the test on LOX IMVI melanoma, 24%; in the test with SK-MEL-28 melanoma, 42.6%; in the test on SK-MEL-2 melanoma, 23.5%; with EKVX NSCLC it was 44.1%; with SN12C renal, 36.3%. The growth with UO-31 renal was 48.4%; in the test with TK-10 renal it was 93.2%; in the test with ACHN renal, 57.8%; in the test on CAKI-1 renal, 51.3%; in the test with CCRF-CEM leukemia it was -1.08% (active); in the test with MOLT-4 leukemia, 23.8%.
